# Assay results from the supplement of paper PMC7261846.
# Counter-ions that a name gives are not always drawn. ± gives the uncertainty stated by the source.
# System: Candida albicans SNY425 biofilm
# Assay: biofilm OD600 with compound plus antifungal (OD600 (absorbance)); higher = more biofilm remaining
# Conditions: assay detail: disruption of 24-h mature biofilm (compound + antifungal for a second 24 h)
row,Structure (SMILES),biofilm OD600
1,CC(C)C[C@H](NC(=O)[C@@H](O)[C@H](N)Cc1ccccc1)C(=O)O [Bestatin·HCl] + CC[C@H](C)C[C@H](C)CCCCCCCCC(=O)N[C@H]1C[C@@H](O)[C@@H](NCCN)NC(=O)[C@@H]2[C@@H](O)CCN2C(=O)[C@H]([C@H](O)CCN)NC(=O)[C@H]([C@H](O)[C@@H](O)c2ccc(O)cc2)NC(=O)[C@@H]2C[C@@H](O)CN2C(=O)[C@H]([C@@H](C)O)NC1=O [caspofungin] (first compound 12.5 µM),0.283 ± 0.013
2,CCCCC[C@H](CC(=O)NO)C(=O)N[C@H](C(=O)N1CCC[C@H]1CO)C(C)C [Actinonin] + CC[C@H](C)C[C@H](C)CCCCCCCCC(=O)N[C@H]1C[C@@H](O)[C@@H](NCCN)NC(=O)[C@@H]2[C@@H](O)CCN2C(=O)[C@H]([C@H](O)CCN)NC(=O)[C@H]([C@H](O)[C@@H](O)c2ccc(O)cc2)NC(=O)[C@@H]2C[C@@H](O)CN2C(=O)[C@H]([C@@H](C)O)NC1=O [caspofungin] (first compound 12.5 µM),0.263 ± 0.021
3,O=C[C@@H]1CCCN1C(=O)[C@@H]1CCCN1C(=O)OCc1ccccc1 [Z-Prolyl-prolinal] + CC[C@H](C)C[C@H](C)CCCCCCCCC(=O)N[C@H]1C[C@@H](O)[C@@H](NCCN)NC(=O)[C@@H]2[C@@H](O)CCN2C(=O)[C@H]([C@H](O)CCN)NC(=O)[C@H]([C@H](O)[C@@H](O)c2ccc(O)cc2)NC(=O)[C@@H]2C[C@@H](O)CN2C(=O)[C@H]([C@@H](C)O)NC1=O [caspofungin] (first compound 12.5 µM),0.261 ± 0.0097
4,NC(=O)c1cccc(-c2cccc(OC(=O)NC3CCCCC3)c2)c1 + OC(Cn1cncn1)(Cn1cncn1)c1ccc(F)cc1F [fluconazole] (first compound 12.5 µM),0.283 ± 0.0052
5,CNC(=O)[C@H](Cc1c[nH]c2ccccc12)NC(=O)[C@@H](CC(=O)NO)CC(C)C + CC[C@H](C)C[C@H](C)CCCCCCCCC(=O)N[C@H]1C[C@@H](O)[C@@H](NCCN)NC(=O)[C@@H]2[C@@H](O)CCN2C(=O)[C@H]([C@H](O)CCN)NC(=O)[C@H]([C@H](O)[C@@H](O)c2ccc(O)cc2)NC(=O)[C@@H]2C[C@@H](O)CN2C(=O)[C@H]([C@@H](C)O)NC1=O [caspofungin] (first compound 12.5 µM),0.278 ± 0.01
6,CC(NC(=O)C(Cc1ccccc1)NC(=O)OCc1ccccc1)C(=O)CF (configuration not stated) + C[C@@H]1[C@H](O)[C@@H](C)/C=C/C=C/C=C/C=C/C=C/C=C/C=C/[C@H](O[C@@H]2O[C@H](C)[C@@H](O)[C@H](N)[C@@H]2O)C[C@@H]2O[C@](O)(C[C@@H](O)C[C@@H](O)[C@H](O)CC[C@@H](O)C[C@@H](O)CC(=O)O[C@H]1C)C[C@H](O)[C@H]2C(=O)O [amphotericin B] (first compound 12.5 µM),0.307 ± 0.0094
7,Cc1cccc(C)c1OCC(=O)N[C@@H](Cc1ccccc1)[C@@H](O)C[C@H](Cc1ccccc1)NC(=O)[C@H](C(C)C)N1CCCNC1=O [lopinavir] + OC(Cn1cncn1)(Cn1cncn1)c1ccc(F)cc1F [fluconazole] (first compound 12.5 µM),0.246 ± 0.01
8,NCC1CCC(C(=O)N[C@@H](Cc2ccccc2)C(=O)Nc2ccc(CC(=O)O)cc2)CC1 (some centres not stated) + OC(Cn1cncn1)(Cn1cncn1)c1ccc(F)cc1F [fluconazole] (first compound 12.5 µM),0.251 ± 0.0096
9,COC(=O)N[C@H](C(=O)N[C@@H](Cc1ccccc1)[C@@H](O)CN(Cc1ccc(-c2ccccn2)cc1)NC(=O)[C@@H](NC(=O)OC)C(C)(C)C)C(C)(C)C [atazanavir] + CC[C@H](C)C[C@H](C)CCCCCCCCC(=O)N[C@H]1C[C@@H](O)[C@@H](NCCN)NC(=O)[C@@H]2[C@@H](O)CCN2C(=O)[C@H]([C@H](O)CCN)NC(=O)[C@H]([C@H](O)[C@@H](O)c2ccc(O)cc2)NC(=O)[C@@H]2C[C@@H](O)CN2C(=O)[C@H]([C@@H](C)O)NC1=O [caspofungin] (first compound 12.5 µM),0.203 ± 0.0059
10,CC(C)CCNC(=O)[C@H](CC(C)C)NC(=O)[C@H]1O[C@@H]1C(=O)O + C[C@@H]1[C@H](O)[C@@H](C)/C=C/C=C/C=C/C=C/C=C/C=C/C=C/[C@H](O[C@@H]2O[C@H](C)[C@@H](O)[C@H](N)[C@@H]2O)C[C@@H]2O[C@](O)(C[C@@H](O)C[C@@H](O)[C@H](O)CC[C@@H](O)C[C@@H](O)CC(=O)O[C@H]1C)C[C@H](O)[C@H]2C(=O)O [amphotericin B] (first compound 12.5 µM),0.27 ± 0.0079
11,Cc1cccc(C)c1OCC(=O)N[C@@H](Cc1ccccc1)[C@@H](O)C[C@H](Cc1ccccc1)NC(=O)[C@H](C(C)C)N1CCCNC1=O [lopinavir] + CC[C@H](C)C[C@H](C)CCCCCCCCC(=O)N[C@H]1C[C@@H](O)[C@@H](NCCN)NC(=O)[C@@H]2[C@@H](O)CCN2C(=O)[C@H]([C@H](O)CCN)NC(=O)[C@H]([C@H](O)[C@@H](O)c2ccc(O)cc2)NC(=O)[C@@H]2C[C@@H](O)CN2C(=O)[C@H]([C@@H](C)O)NC1=O [caspofungin] (first compound 12.5 µM),0.153 ± 0.0047
12,CCCC[C@@H](C=O)NC(=O)OC(C)(C)C + C[C@@H]1[C@H](O)[C@@H](C)/C=C/C=C/C=C/C=C/C=C/C=C/C=C/[C@H](O[C@@H]2O[C@H](C)[C@@H](O)[C@H](N)[C@@H]2O)C[C@@H]2O[C@](O)(C[C@@H](O)C[C@@H](O)[C@H](O)CC[C@@H](O)C[C@@H](O)CC(=O)O[C@H]1C)C[C@H](O)[C@H]2C(=O)O [amphotericin B] (first compound 12.5 µM),0.259 ± 0.011
